The values that follow come from the supplement of paper PMC3414501.

Counter-ions that a name gives are not always drawn.

Assay [1] concerns S. cerevisiae SK1 pCDA2-eGFP (USY613), sporulating. Nature of the assay: CDA2-GFP sporulation assay sensitivity score (z-score vs DMSO controls); higher = stronger inhibition of sporulation, active = hit call of the paper.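 Note: active if sensitivity score above 5.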
Assay [2] deals with S. cerevisiae NKY1551 his4x/his4B, sporulating. Put plainly: HIS4 meiotic recombination assay sensitivity score (z-score vs DMSO controls); higher = stronger inhibition of sporulation/recombination, active = hit call of the paper.
Assay [3] has as its system S. cerevisiae AD1-9 (efflux-pump deficient), vegetative growth in YPD. Put plainly: growth sensitivity score (doubling time z-score vs DMSO controls); higher = slower growth, strongly negative scores also mark growth inhibition (complete suppression), active = hit call of the paper. Summed up: (§1)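 Yeast (Saccharomyces cerevisiae BY4741 and AD1-9) was grown in rich medium in microtiter plates from a starting OD600 of 0.065, with optical density read every 15 min over 24 hours. The growth sensitivity score was the difference between compound and solvent-only means, divided by the solvent-only standard deviation. Every experiment had eight solvent-only wells.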

Assay [4] deals with S. cerevisiae BY4741 (wild-type), vegetative growth in YPD. The description is as above. Summed up:
as §1
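Throughout, for HIS4 meiotic recombination assay sensitivity score (z-score vs DMSO controls): active if sensitivity score above 5.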

For the compound `COc1cc(C)c(Cc2cnc(N)nc2N)cc1OC` [Ormetoprim] (stock concentration (mM, diluted 1:100): 10), the “CDA2-GFP sporulation assay sensitivity score” value in assay [1] is 0.05 (inactive). In assay [2], the “HIS4 meiotic recombination assay sensitivity score” value is -0.05 (inactive). The values for the growth sensitivity score in assay [3] and in assay [4] were -2.46 and -1.06 (inactive), respectively.

Turning to `C[C@H](N[C@@H](CCc1ccccc1)C(=O)O)C(=O)N1CCC[C@H]1C(=O)O` [Enalaprilat] (stock concentration (mM, diluted 1:100): 10), the “CDA2-GFP sporulation assay sensitivity score” value in assay [1] was 1.04 (inactive). Moreover, the “HIS4 meiotic recombination assay sensitivity score” value in assay [2] is -0.11 (inactive). In addition, the values for the growth sensitivity score in assay [3] and in assay [4] were -0.82 (inactive) and 0.34 (inactive), respectively.

Turning to `CN(C)CCC[C@@]1(c2ccc(F)cc2)OCc2cc(C#N)ccc21` [Escitalopram oxalate] (stock concentration (mM, diluted 1:100): 7.9), in assay [1], the “CDA2-GFP sporulation assay sensitivity score” value is 0.99 (inactive). Moreover, in assay [2], the “HIS4 meiotic recombination assay sensitivity score” value was 6.6 (active). The growth sensitivity score is -1.47 (inactive) in assay [3] and 0.93 (inactive) in assay [4].

In the case of `Cc1ncc([N+](=O)[O-])n1CC(C)O` (stereo not given) [Secnidazole] (stock concentration (mM, diluted 1:100): 10), the “CDA2-GFP sporulation assay sensitivity score” value in assay [1] is 0.94 (inactive). Further, in assay [2], the “HIS4 meiotic recombination assay sensitivity score” value is 0.68 (inactive). The growth sensitivity score in assay [3] was -0.44 (inactive); in assay [4], -0.7 (inactive).

Consider `Cc1cccc(C)c1NC(=O)C(C)N` (stereo not given) [Tocainide] (stock concentration (mM, diluted 1:100): 10), for which, in assay [1], the “CDA2-GFP sporulation assay sensitivity score” value was 0.62 (inactive). Besides, the “HIS4 meiotic recombination assay sensitivity score” value in assay [2] was 0.7 (inactive). The growth sensitivity score in assay [3] is 1.11 (inactive); in assay [4] it was -0.53 (inactive).

Regarding `O=C(O)Cc1ccccc1Nc1c(Cl)cccc1Cl` [Diclofenac] (stock concentration (mM, diluted 1:100): 10), the “CDA2-GFP sporulation assay sensitivity score” value in assay [1] is 0.82 (inactive). Also, in assay [2], the “HIS4 meiotic recombination assay sensitivity score” value is 0.28 (inactive). The results for the growth sensitivity score in assay [3] and in assay [4] were 4.97 (active) and 1.48 (inactive), respectively.

Take `CC(C)/N=c1\cc2n(-c3ccc(Cl)cc3)c3ccccc3nc-2cc1Nc1ccc(Cl)cc1` [Clofazimine] (stock concentration (mM, diluted 1:100): 10): the “CDA2-GFP sporulation assay sensitivity score” value in assay [1] was 0.66 (inactive). Moreover, in assay [2], the “HIS4 meiotic recombination assay sensitivity score” value was -1.5 (inactive). Moreover, the growth sensitivity score in assay [3] was 108 (active); in assay [4] it was 61.3 (active).

Turning to `Nc1nc(N)nc(-c2cc(Cl)ccc2Cl)n1` [Irsogladine maleate] (stock concentration (mM, diluted 1:100): 6.9), the “CDA2-GFP sporulation assay sensitivity score” value in assay [1] is 0.91 (inactive). The “HIS4 meiotic recombination assay sensitivity score” value in assay [2] was -0.77 (inactive). The values for the growth sensitivity score in assay [3] and in assay [4] were -0.44 (inactive) and -1.26 (inactive), respectively.

With `O=C1N[C@H](C(=O)O)CS1` [Procysteine] (stock concentration (mM, diluted 1:100): 10), the “CDA2-GFP sporulation assay sensitivity score” value in assay [1] was 0.97 (inactive). The “HIS4 meiotic recombination assay sensitivity score” value in assay [2] is -0.93 (inactive). Moreover, the figures for the growth sensitivity score in assay [3] and in assay [4] were -2.4 and -0.31 (inactive), respectively.

`CCN(CC)C(=O)C1(c2ccccc2)CC1CN` (stereo not given) [Milnacipran] (stock concentration (mM, diluted 1:100): 10): the “CDA2-GFP sporulation assay sensitivity score” value in assay [1] is 2.47 (inactive). In addition, the “HIS4 meiotic recombination assay sensitivity score” value in assay [2] was -0.19 (inactive). Further, the growth sensitivity score in assay [3] is -0.1 (inactive); in assay [4], -0.02 (inactive).

For the compound `CCC(C)n1ncn(-c2ccc(N3CCN(c4ccc(OCC5COC(Cn6cncn6)(c6ccc(Cl)cc6Cl)O5)cc4)CC3)cc2)c1=O` (stereo not given) [Itraconazole] (stock concentration (mM, diluted 1:100): 10.1), in assay [1], the “CDA2-GFP sporulation assay sensitivity score” value was 0.16 (inactive). For the same compound, the “HIS4 meiotic recombination assay sensitivity score” value in assay [2] is -1.94 (inactive). Also, the growth sensitivity score was 21.4 (active) in assay [3] and 10.9 (active) in assay [4].

Turning to `COc1cc(C[C@@H](CO)[C@H](CO)Cc2ccc(O)c(OC)c2)ccc1O` [Secoisolariciresinol] (stock concentration (mM, diluted 1:100): 10), the “CDA2-GFP sporulation assay sensitivity score” value in assay [1] is -0.44 (inactive). The “HIS4 meiotic recombination assay sensitivity score” value in assay [2] was -0.73 (inactive). The growth sensitivity score is 0.75 (inactive) in assay [3] and -0.92 (inactive) in assay [4].

As to `Cc1ccc(O)c([C@H](CCN(C(C)C)C(C)C)c2ccccc2)c1` [Tolterodine tartrate] (stock concentration (mM, diluted 1:100): 6.9), the “CDA2-GFP sporulation assay sensitivity score” value in assay [1] was 1.84 (inactive). In addition, in assay [2], the “HIS4 meiotic recombination assay sensitivity score” value is 4.21 (inactive). Also, the growth sensitivity score is 2.36 (active) in assay [3] and 0.36 (inactive) in assay [4].

For the compound `COc1ccccc1N1CCN(CC(O)COc2cccc3ccccc23)CC1` (stereo not given) [Naftopidil] (stock concentration (mM, diluted 1:100): 10), the “CDA2-GFP sporulation assay sensitivity score” value in assay [1] was 9.59 (active). Further, the “HIS4 meiotic recombination assay sensitivity score” value in assay [2] was 5.23 (active). For the same compound, the growth sensitivity score in assay [4] is 7.62 (active).

As to `CC1(C)O[C@@H]2[C@@H](CO[C@@]3(COS(N)(=O)=O)OC(C)(C)O[C@@H]23)O1` [Topiramate] (stock concentration (mM, diluted 1:100): 10), the “CDA2-GFP sporulation assay sensitivity score” value in assay [1] is -1.32 (inactive). Moreover, in assay [2], the “HIS4 meiotic recombination assay sensitivity score” value was 0.22 (inactive). In addition, the growth sensitivity score in assay [3] was -0.81 (inactive); in assay [4], -1.18 (inactive).

`O=C(NCCO[N+](=O)[O-])c1cccnc1` [Nicorandil] (stock concentration (mM, diluted 1:100): 10): the “CDA2-GFP sporulation assay sensitivity score” value in assay [1] was -0.11 (inactive). Also, the “HIS4 meiotic recombination assay sensitivity score” value in assay [2] was 0.03 (inactive). Further, the growth sensitivity score in assay [3] was -1.47 (inactive); in assay [4], -2.59.

As to `CCOC(=O)N1CCC(=C2c3ccc(Cl)cc3CCc3cccnc32)CC1` [Loratadine] (stock concentration (mM, diluted 1:100): 10), the “CDA2-GFP sporulation assay sensitivity score” value in assay [1] is 3.83 (inactive). For the same compound, the “HIS4 meiotic recombination assay sensitivity score” value in assay [2] was -1.19 (inactive). Besides, in assay [4], the growth sensitivity score was 335 (active).

As to `OCCN1C[C@H](O)[C@@H](O)[C@H](O)[C@H]1CO` [Miglitol] (stock concentration (mM, diluted 1:100): 10), the “CDA2-GFP sporulation assay sensitivity score” value in assay [1] is 1.46 (inactive). Also, in assay [2], the “HIS4 meiotic recombination assay sensitivity score” value is -0.62 (inactive). Also, the figures for the growth sensitivity score in assay [3] and in assay [4] were -2.16 and -1.34 (inactive), respectively.

As for `Cc1c(OCC(F)(F)F)ccnc1C[S+]([O-])c1nc2ccccc2[nH]1` (stereo not given) [Lansoprazole] (stock concentration (mM, diluted 1:100): 10.1), in assay [1], the “CDA2-GFP sporulation assay sensitivity score” value is 14.2 (inactive). Also, the “HIS4 meiotic recombination assay sensitivity score” value in assay [2] is 1.42 (inactive). Also, the growth sensitivity score was 2.67 (active) in assay [3] and 1.37 (inactive) in assay [4].

Take `C[C@@H]1CN(CCCn2c3ccccc3c3ccccc32)C[C@H](C)N1` [Rimcazole] (stock concentration (mM, diluted 1:100): 10.1): the “CDA2-GFP sporulation assay sensitivity score” value in assay [1] is 14.4 (active). Also, in assay [2], the “HIS4 meiotic recombination assay sensitivity score” value was -2.16 (inactive). The growth sensitivity score is 20.3 (active) in assay [3] and 89.4 (active) in assay [4].

As for `COC(=O)C1=C(C)NC(C)=C(C(=O)OC2CCCN(Cc3ccccc3)C2)C1c1cccc([N+](=O)[O-])c1` (stereo not given) [Benidipine hydrochloride] (stock concentration (mM, diluted 1:100): 6), the “CDA2-GFP sporulation assay sensitivity score” value in assay [1] is 4.32 (inactive). For the same compound, in assay [2], the “HIS4 meiotic recombination assay sensitivity score” value was -1.2 (inactive). In addition, the values for the growth sensitivity score in assay [3] and in assay [4] were -3.4 and 1.95 (inactive), respectively.

As for `COc1ccccc1OCCNCC(O)COc1cccc2[nH]c3ccccc3c12` (stereo not given) [Carvedilol] (stock concentration (mM, diluted 1:100): 10), the “CDA2-GFP sporulation assay sensitivity score” value in assay [1] is -0.9 (inactive). The “HIS4 meiotic recombination assay sensitivity score” value in assay [2] was 0.66 (inactive). Besides, the growth sensitivity score in assay [3] was 50.7 (active); in assay [4] it was 0.43 (inactive).

As to `CN1CC(=O)N2[C@H](c3ccc4c(c3)OCO4)c3[nH]c4ccccc4c3C[C@@H]2C1=O` [Tadalafil] (stock concentration (mM, diluted 1:100): 10), the “CDA2-GFP sporulation assay sensitivity score” value in assay [1] is -4.01 (inactive). Besides, the “HIS4 meiotic recombination assay sensitivity score” value in assay [2] is -0.28 (inactive). Further, the growth sensitivity score in assay [3] is -2.54; in assay [4] it was -1.71 (inactive).
